An excerpt weighted towards active compounds, which were near 1.6% of everything screened.
KCNQ2 enhance = potentiators of rat KCNQ2 potassium channel | Potassium voltage-gated channel subfamily KQT member 2 (Rattus norvegicus), O88943 | CHO-K1 KCNQ2, FluxOR thallium flux fluorescence; stronger effect = higher value | AID 2239, 2010 | 0.54% of 310,000 active | B-score at 10 µM;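 active = fluorescence ratio B-score at least 3 SD of library B-scores, with initial fluorescence B-score within 3 of them, cut at about 5.3 in these data; same plate scores as AID 2156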;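 note: B-score of peak minus minimum over baseline fluorescence ratio after K+ and Tl+ stimulus; positive B-score means potentiation of KCNQ2 with more thallium influx and brighter signal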
Target sequence (O88943 whole entry, looked up): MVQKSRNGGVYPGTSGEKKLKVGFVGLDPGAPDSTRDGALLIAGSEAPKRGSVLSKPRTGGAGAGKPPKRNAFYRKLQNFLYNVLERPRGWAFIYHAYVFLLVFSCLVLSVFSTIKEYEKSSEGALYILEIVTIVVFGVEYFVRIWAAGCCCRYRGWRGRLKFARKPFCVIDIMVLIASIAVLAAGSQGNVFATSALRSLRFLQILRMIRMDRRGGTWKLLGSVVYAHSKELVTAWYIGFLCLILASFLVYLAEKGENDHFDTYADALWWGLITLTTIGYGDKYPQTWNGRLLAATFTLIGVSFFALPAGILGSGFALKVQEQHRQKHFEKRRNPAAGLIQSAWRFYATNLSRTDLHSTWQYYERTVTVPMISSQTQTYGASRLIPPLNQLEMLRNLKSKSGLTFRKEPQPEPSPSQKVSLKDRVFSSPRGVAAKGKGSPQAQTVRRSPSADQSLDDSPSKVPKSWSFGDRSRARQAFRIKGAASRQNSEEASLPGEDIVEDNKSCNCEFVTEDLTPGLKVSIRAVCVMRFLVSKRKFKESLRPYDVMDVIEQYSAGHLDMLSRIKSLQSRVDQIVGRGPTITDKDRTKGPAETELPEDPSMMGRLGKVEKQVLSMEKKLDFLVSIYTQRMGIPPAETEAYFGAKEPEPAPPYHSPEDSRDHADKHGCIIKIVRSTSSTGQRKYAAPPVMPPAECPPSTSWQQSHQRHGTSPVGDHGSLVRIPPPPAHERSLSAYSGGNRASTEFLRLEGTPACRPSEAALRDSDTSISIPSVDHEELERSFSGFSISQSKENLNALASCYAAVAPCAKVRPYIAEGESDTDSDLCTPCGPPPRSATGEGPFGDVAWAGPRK
KCNQ2 block = rat KCNQ2 potassium channel inhibitors, primary screen, cell-based, CHO-K1, FluxOR thallium flux, B-score; 20 min; stronger effect = lower value; B-score at 10 µM; 1.1% of 310,000 active;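 active = fluorescence ratio B-score at most minus 3 library SDs, with starting brightness B-score within 2 library SDs, cut at about -5.5 in these data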
KCNQ2 inh conf = rat KCNQ2 potassium channel inhibitors, confirmation, cell-based, thallium flux; shares compounds with KCNQ2 block; KCNQ2-expressing cells, inhibition; stronger effect = lower value; activity change, negative = inhibition, % at 10 µM; 57% of 1,000 active; AID 493025, 2011
KCNQ1 spec = human KCNQ1 channel inhibition, counter-screen for KCNQ2 inhibitor project, cell-based, FluxOR thallium flux; shares compounds with KCNQ2 block; KCNQ1-expressing cells, FluxOR thallium flux fluorescence; stronger effect = lower value; activity change, negative = inhibition, % at 10 µM; 15% of 1,000 active; AID 493026, 2011;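 active = activity change at least 3 SD of negative controls below their mean in both duplicate wells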;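 note: CHO cells stably transfected with KCNQ1 and depolarized by potassium stimulus; peak minus minimum fluorescence over baseline after thallium addition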
CHO Tl ctr = thallium flux change in parental CHO cells, counter-screen for KCNQ2 inhibitor project. 14% of 1,000 active. shares compounds with KCNQ2 block. activity change, % at 10 µM. stronger effect = lower value
KCNQ2 patch conf = rat KCNQ2 channel inhibitors, confirmation, cell-based, automated patch clamp, single concentration; shares compounds with KCNQ2 block; KCNQ2-expressing cells, automated patch clamp current; calls only at 10 µM; 49% of 550 active
Of the large screens only hits and unclear results are named; the others gave an inactive call (follow-up assays come after a bar, where shown). Unless noted, the rule behind the calls is not given here.

CC1CCN(C(=O)CSc2nc3c(c(=O)n(C)c(=O)n3C)n2C)CC1	none
CC1=C(C(=O)NCc2ccc3c(c2)OCO3)C2(CCC(C)CC2)OC1=O (stereo not drawn)	KCNQ2 block -9.4 | KCNQ2 inh conf inactive | KCNQ1 spec inactive | CHO Tl ctr inactive
CCOc1ccc2c(c1)-c1c(ssc1=S)C(C)(C)N2C(=O)c1ccco1	KCNQ2 block -8.8 | KCNQ2 inh conf inactive | KCNQ1 spec inactive | CHO Tl ctr inactive
COC(=O)Nc1ccc(N2CCOCC2)c(S(=O)(=O)N2CCOCC2)c1	none
FC(F)(F)c1ccc(-c2csc(-c3ccno3)n2)cc1	none (no result: KCNQ2 enhance)
Cc1ccc(CNC(=O)CCS(=O)(=O)Cc2ccc(C)cc2)cc1	none
O=C1CC(c2ccco2)Cc2nc(N3CCc4ccccc4C3)ncc21 (stereo not drawn)	KCNQ2 block -10 | KCNQ2 inh conf -27% | KCNQ1 spec inactive | CHO Tl ctr inactive | KCNQ2 patch conf inactive
CC(C)[C@H](NC(=O)N1CCn2c1nc1ccccc12)C(=O)NCc1ccccc1Cl	KCNQ2 block -8.1 | KCNQ2 inh conf -34% | KCNQ1 spec -32% | CHO Tl ctr -24% | KCNQ2 patch conf active
COc1ccc(CNC(=O)c2nccnc2CO)cc1	none
O=c1c2ccccc2c(C=NCCCN2CCOCC2)c(O)n1Cc1ccc2c(c1)OCO2	none
Cn1c(SCC(=O)N2c3ccccc3Sc3ccccc32)nc2ccccc21	none (no result: KCNQ2 enhance)
CC(=O)c1cccc(NC(=O)CN(C)S(=O)(=O)c2cccc3nsnc23)c1	none
Cc1nc(N2CCOCC2)[nH]c(=O)c1C(O)C(Cl)(Cl)Cl (stereo not drawn)	none (no result: KCNQ2 enhance)
CCOC(=O)c1c(-c2ccccc2)csc1NC(=O)CSc1ccccc1	KCNQ2 block -8.2 | KCNQ2 inh conf -38% | KCNQ1 spec -27% | CHO Tl ctr inactive | KCNQ2 patch conf inactive
CN1CCN(c2cc(N3CCc4ccccc4C3)c(F)cc2[N+](=O)[O-])CC1	KCNQ2 block -6.85 | KCNQ2 inh conf inactive | KCNQ1 spec inactive | CHO Tl ctr inactive
COc1ccc(N(CC(=O)NCCC2=CCCCC2)S(=O)(=O)c2ccc(C)cc2)cc1OC	none (no result: KCNQ2 enhance)
CC1CCN(S(=O)(=O)c2ccc3c(c2)N(CC(=O)NCCCN2CC(C)CC(C)C2)C(=O)CS3)CC1 (stereo not drawn)	none (no result: KCNQ2 enhance)
COc1ccc(CCNc2cc(C)nc3c(-c4ccccc4)cnn23)cc1OC	none (no result: KCNQ2 enhance)
CCOC(=O)N1C/C(=C\c2ccccc2)C(=O)/C(=C/c2ccccc2)C1	KCNQ2 block -6.9 | KCNQ2 inh conf -33% | KCNQ1 spec inactive | CHO Tl ctr inactive | KCNQ2 patch conf inactive
O=[N+]([O-])c1ccc(Oc2ccc(S(=O)(=O)N3CCOCC3)cn2)cc1	none
O=C(COc1ccc2ccccc2c1)N1c2ccccc2Sc2ccccc21	KCNQ2 block -8.9 | KCNQ2 inh conf -28% | KCNQ1 spec inactive | CHO Tl ctr inactive | KCNQ2 patch conf inactive
CCn1c(SCC(=O)Nc2c(C#N)cnn2-c2ccccc2)nnc1-c1cccs1	none
O=C(O)c1c2c(nc3ccccc13)/C(=C/c1ccccc1[N+](=O)[O-])CCC2	none (no result: KCNQ2 enhance)
Cc1cccc(NS(=O)(=O)c2ccc3c(c2)NC(=O)CO3)c1C	none (no result: KCNQ2 enhance)
COc1ccc(Cl)cc1NC(=O)CSc1nc(=O)n(CCN(C)C)c2c1CCCC2	none
Cc1ccccc1NC(=O)/C(=C/c1ccco1)c1ccccc1	none (no result: KCNQ2 enhance)
Cc1ccc(C(=O)N/C(=C\c2cccs2)c2nc3ccccc3[nH]2)cc1	none (no result: KCNQ2 enhance)
CCOc1ccc(C(=O)NCC(c2ccco2)N2CCOCC2)cc1 (stereo not drawn)	none
COC(=O)COc1ccc(S(=O)(=O)Nc2ccc3c(c2)OCCO3)cc1C	none
CCc1nnc(NC(=O)CSc2nnc(Cc3cc(=O)[nH]c(=O)[nH]3)n2-c2cccc(OC)c2)s1	none (no result: KCNQ2 enhance)
Cc1ccc(SCC(=O)N2c3ccccc3Sc3ccccc32)cc1	KCNQ2 block -6.6 | KCNQ2 inh conf inactive | KCNQ1 spec inactive | CHO Tl ctr inactive
Cc1cc(Cl)ccc1OCCCC(=O)NNC(=O)c1ccccc1O	none (no result: KCNQ2 enhance)
CC1CCN(C(C(=O)Nc2ccc3c(c2)OCO3)c2ccccc2)CC1 (stereo not drawn)	KCNQ2 block -7 | KCNQ2 inh conf inactive | KCNQ1 spec inactive | CHO Tl ctr inactive
O=c1[nH]c2cc3c(cc2cc1C(c1nnnn1C1CCCC1)N1CCSCC1)OCCO3 (stereo not drawn)	none

High-throughput results (PubChem)
